Assay results published in PubChem BioAssay AID624297 (National Center for Advancing Translational Sciences (NCATS), 2012).
About 6,200 (1.8%) of roughly 340,000 compounds were called active. Roughly 10% stayed inconclusive and do not appear here. This is one part of a sample in which actives are shown more often than they occur. Values without a mark were called inactive. Calls come from the whole dose curve; as a rule, active = well fitted activation curve with a large enough effect; inconclusive = small, poorly fitted or top-dose-only effect; inactive = no such curve, though single readings can be large or run the other way.

assay: A quantitative high throughput screen for small molecules that induce DNA re-replication in SW480 colon adenocarcinoma cells.; note: nearly all actives have a fitted effect of over 55% in size; for re-replication activation: % of control where 0% means no effect; details: Hoechst DNA content imaging, 48 h; series mostly up to 46.1 µM; re-replication activation: at the top concentration
In short: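 SW480 cells exposed to compounds for 48 hr at 37 C, 5% CO2, then Hoechst-stained 40 min. Nuclear DNA content imaged by fluorescence scanning (405 nm excitation, 500-530 nm emission); re-replication scored as increased high-intensity nuclei.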
Potency is the fitted concentration of half-maximal effect.

Structure (SMILES)	re-replication activation	Potency
CCOC(=O)CC(=O)CSc1nc(-c2ccccc2)cc(-c2ccc(Cl)cc2)c1C#N		20.6 µM (active)
CC1=CC(C)(C)Nc2ccc(OC(=O)CN3C(=O)C4CCCCC4C3=O)cc21 (stereo not given)		20.6 µM (active)
COc1ccc(NC(=O)Nc2ccc3c(c2)C(=O)N([C@H](C)CO)C[C@H](C)[C@@H](CN(C)C(=O)Nc2ccc4c(c2)OCO4)O3)cc1	0.217%	
CCCCCCOc1ccc(OC(=O)c2cccnc2)cc1		8.2 µM (active)
CCOC(=O)c1cccc(NS(=O)(=O)c2c(C(=O)N3CCCCCC3)c(C)n(C)c2C)c1	-4.56%	
COc1cc(/C=C2/SC(=S)N(Cc3ccccc3)C2=O)cc(OC)c1O	-77.2%	
O=C(N[C@H]1C/C=C\C(c2ccc(F)cc2)N(Cc2ccccc2)C(=O)C1)OCC1c2ccccc2-c2ccccc21 (stereo not given in full)	5.83%	
Cc1ccc(S(=O)(=O)n2oc(=O)c(C3CCCCC3)c2N)cc1	0.714%	
Nc1cc2c(cc1Br)-c1ccc(F)cc1C2=O	-4.87%	
CCCCCCCCCCOC(=O)Cn1c(COc2ccc(C)cc2)[n+](C)c2ccccc21		20.6 µM (active)
CN1CCN(S(=O)(=O)c2ccc(NC(=S)NC(=O)C3CC3)cc2)CC1	-9.04%	
COc1ccc(OCc2cn3c(C)cc(C)nc3n2)cc1	-0.0448%	
O=C1OCCN1C(=O)[C@H]1[C@H](c2ccc(F)cc2)C(c2ccccc2)=NN1c1ccc(Br)cc1		9.2 µM (active)
CC/C(=C\c1ccc(Cl)cc1)c1ccncc1	-2.36%	
COc1ccccc1C(=O)CSc1cccc[n+]1[O-]	-6.96%	
O=C(c1ccc(Cl)c(S(=O)(=O)N2CCCCCC2)c1)N1CCN(c2ccc(O)cc2)CC1	-4.95%	
CC(C)(C)c1ccc(C(=O)NCc2ccco2)cc1	-17.2%	
CCOC(=O)C1=C(C)c2ccccc2OC1C(=O)OCC (stereo not given)	1.25%	
CCOC(=O)N(Cc1ccccc1)C1CC1	0.406%	
O=C(NN1C(=O)C2C(C1=O)C1C=CC2C12CC2)c1ccccc1Cl (stereo not given)	-0.766%	
O=C(NCCCN1CCOCC1)c1cn(-c2ccccc2)nc1-c1ccc(F)cc1	-5.03%	
Cc1ccc(S(=O)(=O)N2CCCCC2)cc1C(=O)N(C)CC(=O)Nc1cccc(F)c1	3.47%	
COc1ccc(CN2C(CC(=O)Nc3cccnc3)c3ccc(C(F)(F)F)cc3S2(=O)=O)cc1 (stereo not given)	-6.2% [at 9.22 µM]	
CC(=O)Nc1ccc(NC(=O)C(C)OC(=O)c2ccccc2C(=O)c2ccc(Cl)c([N+](=O)[O-])c2)cc1 (stereo not given)		16.4 µM (active)
O=C(Cc1ccc([N+](=O)[O-])cc1)NCCc1ccc2c(c1)OCO2	-3.75%	
COc1cccc(C2CC(c3cccs3)=NN2C(=O)CSC2=NCCS2)c1OC (stereo not given)	20%	
C=CC[C@@H](Cc1ccc(F)cc1)C(=O)OC[C@H]1CCCN1C(=O)[C@H](CC=C)CC(=O)N(CCO)Cc1ccccc1	0.701%	

Structure (SMILES)	re-replication activation	Potency
O=C(Cc1ccc(Br)cc1)N1CCN(c2ccccn2)CC1	0.92%	
Cc1ccc2nc(-c3cccnc3)c(NC3CCCC3)n2c1	-5.41%	
Cc1ccc(Br)c(NS(=O)(=O)c2cccc(C(=O)N3CCNC(=O)C3)c2)c1	-2.86%	
CCc1nnc(NC(=O)c2sc3nc(C)cc(COC)c3c2N)s1	-3.2%	
CCOc1ccc(N/C=C/C(=O)c2cc(OC)c(OC)c(OC)c2)cc1		0.58 µM (active)
O=C(Cc1ccc(NC(=O)C2CCCN(C(=O)CCc3ccccc3)C2)cc1)Nc1ccc(C(=O)N2CCOCC2)cc1 (stereo not given)	-31.4% [at 9.22 µM]	
CCc1ccc(NC(=O)CSc2nc3ccccc3c(=O)n2CCN2CCOCC2)cc1	4.56%	
CC(=O)Nc1ccc(OCC(=O)NCc2ccc(C)cc2)cc1	-9.01%	
Cn1cc(C(=O)c2ccc(Cl)cc2Cl)cc1C(=O)NN	-5.57%	
CCOC(=O)c1ccccc1NC(=O)CSc1nc2c(sc(=S)n2CC)c(=O)[nH]1	-5.64%	
CC1(C)N=C(N)NC(Nc2ccc(Cl)cc2)=N1	1.78%	
C/C(CC(=O)NCc1ccc(Cl)cc1)=N\NC(=O)COc1ccc(C)cc1Br		14.6 µM (active)
O=C1CN(C(=O)COC(=O)/C=C/c2ccc(F)cc2)c2ccccc2N1	-5.6%	
Cc1cccc(C)c1NC(=O)CSc1ccc([N+](=O)[O-])cn1	-14.5%	
O=C(Nc1cccc(Br)c1)C1CC(=O)N(C2CCCC2)C1 (stereo not given)	3.19%	
CC1CN(Cc2ccco2)C(=S)N(c2ccccc2)C1=O (stereo not given)	-2.33%	
O=C(COC(=O)CSc1ccccc1)Nc1ccc(F)cc1F	-8.3%	
COc1ccc(C(=O)CSc2nc(C)cc(C)n2)cc1[N+](=O)[O-]	-11.1%	
CCN(C(=O)COC(=O)c1ccccc1O)c1cccc2ccccc12	1.88%	
Cc1cc(Nc2ccc(Cl)cc2)nc(N2CCOCC2)n1	-110%	
Cc1cccn2c(=O)c3cc(C#N)c(=NC(=O)c4cccnc4)n(CC4CCCO4)c3nc12 (stereo not given)		18.4 µM (active)
O=C1CC[C@@H]2CC3(C[C@@H]4CCN1[C@H]24)Nc1cc([N+](=O)[O-])ccc1NC3=NC1CCCCC1 (stereo not given in full)	-13.5%	
CCC(C)c1ccc(NC(=O)COC(=O)C2CCCC2)cc1 (stereo not given)	-0.977%	
N#Cc1c(-c2ccccc2)cc(-c2ccccc2)nc1SCC(=O)O	-1.38%	
COc1cc(C2/C(=C(\O)c3ccc4c(c3)CC(C)O4)C(=O)C(=O)N2Cc2ccco2)ccc1O (stereo not given)		0.517 µM (active)
COc1cccc(NC(=O)C2c3cc(OC)c(OC)cc3C(=O)N(C)C2c2cccnc2)c1 (stereo not given)	2.23%	
O=[N+]([O-])c1ccc(N2CCOCC2)cc1	-3.05%	

Structure (SMILES)	re-replication activation	Potency
CCN(CC)S(=O)(=O)c1ccc(N2CCOCC2)c(NC(=O)c2ccc(=O)n(C)n2)c1	-15.4%	
COc1cc(CN2CCC(n3nccc3NC(=O)CCCc3ccccc3)CC2)ccc1O	-4.37%	
CCCC(=O)C1CCN(Cc2ccccc2)CC1	-3.22%	
COc1ccc(CCNC(=O)C(=O)NCC2CCCN2S(=O)(=O)c2cccs2)cc1OC (stereo not given)	-2.6%	
COc1ccc(C2NCCCC2c2ccccc2)cc1 (stereo not given)	-1.86%	
Cc1csc(NC(=O)c2ccc(C)s2)n1	15.7%	
COc1ccc(OCCNC(=O)c2cc(C3CC3)nc3c2cnn3C(C)C)cc1	-6.37%	
CCN(C[C@H]1N[C@@](Cc2ccccc2)(C(=O)OC)[C@H]2C(=O)N(Cc3ccccc3)C(=O)[C@@H]12)C(=O)c1ccc(C)cc1	6.19%	
Cc1nc(SCc2ccc(F)cc2)c([N+](=O)[O-])[nH]1	-1.87%	
COc1cc(C(=O)OCc2cc(=O)n3ccsc3n2)ccc1OC(C)C	-0.423%	
COC(=O)COc1cccc2c(=O)n(CC(=O)NCCc3ccc(OC)c(OC)c3)ccc12	0.74%	
Cc1cccc(N2O[C@H]3C=CC2CCCC3)n1	0.356%	
CCC(=O)Nc1sc(C(=O)N2CCCCC2)c(C)c1C#N	4.2%	
Nc1nonc1-n1nnc(C(=O)N/N=C/c2cc(Br)ccc2O)c1CSC1=NCCS1		13 µM (active)
COc1cccc(/C=N/Nc2ncc(C(F)(F)F)cc2Cl)c1O		0.92 µM (active)
O=C1C=CN2CCCC2CC1 (stereo not given)	-4.38%	
Cc1ccc(O)c(-c2cc(C(=O)NCc3ccccc3)[nH]n2)c1	-3.89%	
CCOC(=O)C1=C(CN2CCCCCC2)NC(=O)NC1c1cccc([N+](=O)[O-])c1 (stereo not given)	-5.96%	
CC(C)Sc1nnc([C@H](Cc2ccccc2)NC(=O)OC(C)(C)C)o1	-1.87%	
CSCCC(NC(=O)COc1ccccc1)C(=O)N1CCN(c2cccc(C(F)(F)F)c2)CC1 (stereo not given)	-61.9%	
COc1cc(C(=O)OCC(=O)NC23CC4CC(CC(C4)C2)C3)cc(OC)c1OC	-125%	
O=[N+]([O-])c1ccccc1S(=O)(=O)Nc1cccc2cccnc12		13 µM (active)
O=C1NCC(=O)N(Cc2ccccc2)/C1=C/c1ccccc1	24.2%	
O=C(/C(=C/c1cccc(Cl)c1)c1nc2ccccc2[nH]1)c1ccccc1		18.4 µM (active)
CCCCCCCCNS(=O)(=O)CCNC1CCCCC1	-37.2%	
COc1ccc(N2C(=O)/C(=C\c3ccco3)N=C2SCC(N)=O)cc1Cl		18.4 µM (active)
COc1ccc(-c2cc(C(F)(F)F)nc(S(C)(=O)=O)n2)cc1OC		4.11 µM (active)

Structure (SMILES)	re-replication activation	Potency
CCOC(=O)c1sc(NC(=O)CSc2nc(C)cc(C(F)(F)F)n2)c(C#N)c1C	11.7%	
O=c1[nH]c2c(c(=O)n1-c1ccccc1)CCO2	-5.03%	
CCOc1cc(NC(=O)c2ccccc2C(=O)O)c(OCC)cc1NC(=O)c1ccccc1F	6.97%	
CC(NC(=O)c1ccccc1F)c1cccc2ccccc12 (stereo not given)	-6.5%	
Cc1cc(Oc2ccc(Cl)cc2)nc(SCC(=O)c2ccccc2)n1	12.8%	
CC(CN1CCOCC1)c1ccccc1 (stereo not given)	-17.3%	
CN(C)C(CNC(=O)c1cc2ccccc2o1)c1ccccc1 (stereo not given)	-0.173%	
COc1cc2c(cc1OC)CN(C(=O)c1cc(=O)c3ccccc3o1)CC2		13 µM (active)
Cc1ccc(S(=O)(=O)N2CCN(C(=O)COC(=O)/C=C/c3cccc(Cl)c3)CC2)c(C)c1	-5.89%	
Cc1[nH]n(-c2ccc([N+](=O)[O-])cc2)c(=O)c1C=NCCN1CCN(C(=O)c2ccccc2F)CC1	-4.88%	
CC1Cc2ccccc2N1S(=O)(=O)c1cccc(C(=O)OCC(=O)N2CCOCC2)c1 (stereo not given)	-2.28%	
COc1ccc(NS(=O)(=O)c2ccc(C(=O)Nc3c(C)n(C)n(-c4ccccc4)c3=O)cc2)cc1		6.51 µM (active)
CCOc1cccc(/C=N/NC(=S)NCCN2CCOCC2)c1O		1.46 µM (active)
COC(=O)C1=C(C)NC(=O)CC1c1ccccc1OC (stereo not given)	1.66%	
CCOC(=O)CSC1=C(C#N)C(c2sccc2C)CC(=O)N1 (stereo not given)		5.01 µM (active)
O=S(=O)(O)c1cc2onnc2c2ccccc12	-4.34%	
C=CCn1c(SCc2c(C)noc2C)nc2sc3c(c2c1=O)CCC(C)C3 (stereo not given)		9.2 µM (active)
COc1cc(OC)cc(C(=O)N[C@H](C(=O)Nc2nc3ccccc3[nH]2)C(C)C)c1		0.164 µM (active)
O=C(COC(=O)c1cccc(Cl)c1)NC(=O)NCc1ccccc1	-1.83%	
COc1ccc(CNC2CCCCC2)cc1	-14.2%	
Cc1ccc(S(=O)(=O)NC2CCCCCC2)cc1	1.2%	
Cc1cc(C(=O)COc2ccc(Br)cc2F)c(C)n1C1CC1	-11.4%	
O=C(COC(=O)CN1C(=O)C2CCCCC2C1=O)Nc1ccc(F)c(F)c1F (stereo not given)	-20.3%	
CC(C)Cn1c(N)c(C(=O)NCc2cccs2)c2nc3ccccc3nc21		5.17 µM (active)
